Cruzain inh Det: inhibitors of Trypanosoma cruzi cruzain with detergent; P25779; purified cruzain, Z-FR-AMC fluorescence, 0.01% Triton; Potency, µM, inactives show max response, negative = inhibition, most hits filed as inhibitors; 0.43% of 200,000 active; AID 1478;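 further: plate controls were neutral wells for no effect and buffer without enzyme for full effect; nearly all actives have a fitted effect of over 40% in size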
Target sequence (P25779 123-467 limits assumed): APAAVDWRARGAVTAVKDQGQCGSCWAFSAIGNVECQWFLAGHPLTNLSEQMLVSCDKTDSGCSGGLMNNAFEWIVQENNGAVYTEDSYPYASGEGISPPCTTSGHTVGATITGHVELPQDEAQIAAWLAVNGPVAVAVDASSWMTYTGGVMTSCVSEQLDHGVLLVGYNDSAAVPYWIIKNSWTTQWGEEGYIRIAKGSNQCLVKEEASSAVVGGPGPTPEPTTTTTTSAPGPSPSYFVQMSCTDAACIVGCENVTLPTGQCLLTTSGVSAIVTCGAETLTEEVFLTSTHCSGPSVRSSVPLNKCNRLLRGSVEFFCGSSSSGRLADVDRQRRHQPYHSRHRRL
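Steps: dispense cruzain (1.5 nM final) in acetate buffer pH 5.5 with DTT and 0.01% Triton X-100; pin-transfer compounds; incubate 15 min RT; add Z-FR-AMC (2 uM final); read fluorescence every 30 s, using the 60 s intensity change.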
Cruzain inh noDet: inhibitors of Trypanosoma cruzi cruzain without detergent | P25779 | Potency, µM, inactives show max response, negative = inhibition, actives largely listed as inhibitors | 2.3% of 200,000 active | purified cruzain, Z-FR-AMC fluorescence, no detergent | AID 1476;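 further: plate controls were enzyme without inhibitor for no effect and buffer without enzyme for full effect; nearly all actives have a fitted effect of over 40% in size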
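Purified cruzain at 1.5 nM, pre-incubated 15 min with compound at room temperature in 100 mM sodium acetate pH 5.5, 5 mM DTT, 0.00005% Triton X-100. Reaction started with 2 uM Z-FR-AMC; AMC fluorescence increase over 60 s gives rate.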
Papain inh: counter-screen for cruzain inhibitors: papain inhibition; shares compounds with Cruzain inh Det; purified papain, Z-FR-AMC fluorescence cleavage; 41% of 410 active; Potency, µM, for inactives: max response, negative = inhibition, most hits filed as inhibitors;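 further: 0% = no-compound wells and -100% = no-enzyme wells; nearly all actives have a fitted effect of over 35% in size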
Target sequence (P00784 whole entry, looked up): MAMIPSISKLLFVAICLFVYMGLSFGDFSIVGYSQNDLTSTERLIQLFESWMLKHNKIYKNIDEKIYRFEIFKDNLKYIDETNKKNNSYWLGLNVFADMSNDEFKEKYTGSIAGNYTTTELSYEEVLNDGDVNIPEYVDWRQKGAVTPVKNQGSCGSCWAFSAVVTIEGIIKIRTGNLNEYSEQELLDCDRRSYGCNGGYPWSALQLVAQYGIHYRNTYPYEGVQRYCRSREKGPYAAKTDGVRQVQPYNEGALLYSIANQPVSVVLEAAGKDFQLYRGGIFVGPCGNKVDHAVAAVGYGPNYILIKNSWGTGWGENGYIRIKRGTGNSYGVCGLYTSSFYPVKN
* hit, by the source's call; ? = inconclusive; . = not tested or not shown. This is a sample that favours compounds with a hit; in the whole collection about 2.4% have one here. The call rests on the fitted dose curve; in most records, active means well fitted curve in the direction sought with a large enough effect; inconclusive means small, poorly fitted or top-dose-only effect, or another doubt; inactive means no such curve, though single readings can be large; an effect the other way counts as inactive or inconclusive. Potency means the concentration at half of the fitted maximal effect.

SMILES	Cruzain inh Det	Cruzain inh noDet	Papain inh
N#Cc1ccc(NC(=O)COC(=O)CNC(=O)C2CCCCC2)cc1	3.98µM*	3.98µM*	-16.6%
N#Cc1nc(Nc2cccc(F)c2)nc(NC2CCCC2)n1	.	.	0.316µM*
Cc1ccc(C(=O)N/N=C/c2ccc(-c3ccccc3[N+](=O)[O-])o2)cn1	-10.4%	0.6%	.
N#Cc1nc(Nc2cccc(-c3ccccc3)c2)nc(NC2CCCC2)n1	.	.	2.51µM*
C#CCOCCOCCOCCNc1nc(N2CCN(C(=O)[C@H](C)n3cc(CCCN=C(N)N)nn3)CC2)nc(N2CCN(C(=O)[C@H](CCCCN)n3cc(CCCC)nn3)CC2)n1	-15.0%	-0.3%	.
O=C(COC(=O)CCOc1ccccc1)Nc1ccc(Cl)cn1	-5.4%	-2.1%	.
CCOC(=O)c1ccc2c(c1)N(Cc1ccccc1)C(=O)c1ccccc1S2	0.2%	-18.2%	.
Cn1nc(-c2ccccc2)nc2c(=O)n(C)c(=O)nc1-2	.	.	-4.5%
CCOC(=O)N1CCN(C(=O)CN(c2cc(Cl)ccc2OC)S(=O)(=O)c2ccccc2)CC1	2.7%	?	.
CC1(C)CCC(=O)N[C@H]1CC(=O)C[C@H]1NC(=O)CCC1(C)C	-1.8%	6.6%	.
Nc1nnc(CC(=O)N/N=C/c2ccc(-c3ccccc3Cl)o2)s1	-16.0%	-14.8%	.
Cc1ccc(N2C(=O)[C@@H]3[C@H](C2=O)C2CCCN2[C@@H]3C(=O)c2ccccc2)cc1 (stereo not given in full)	-3.6%	?	.
Cc1csc2nc(COC(=O)CNC(=O)c3ccccc3)cc(=O)n12	-7.5%	2.0%	.
CCCCC/C=C\C\C=C/C=C/C=C/[C@@H](SCC(N)C(=O)NCC(=O)O)[C@@H](O)CCCC(=O)O (stereo not given in full)	4.4%	0.9%	.
COc1cc(Cl)c(C)cc1NC(=O)Cn1c2ncccc2c(=O)n1-c1ccccc1	2.0%	2.4%	.
CCOC(=O)c1ccc(NC(=O)Cn2cc(C(=O)c3ccc(Cl)cc3)c(=O)c3ccc(C)nc32)cc1	-5.5%	12.7%	.
CCOC(=O)c1c(NC(=O)c2ccc(OCC)c(Br)c2)sc2c1CCCC2	-0.7%	-1.3%	.
Cc1cc(OCCCn2c(CCNC(=O)C3CCCCC3)nc3ccccc32)ccc1Cl	1.41µM*	6.6%	12.6µM*
COc1ccc(NC(=O)CSc2nc3c(c(=O)n2-c2ccccc2OC)SCC3)cc1	-2.6%	-8.3%	.
COc1ccc(-c2nn3c(-c4cc(-c5ccccc5)n[nH]4)nnc3s2)cc1OC	.	.	-17.8%
O=C(NCCc1nc2ccccc2n1CCCOc1cccc2ccccc12)C1CCCCC1	.	.	-28.3%
COc1ccc(CNCc2ccc(C(=O)O)s2)cc1	-0.8%	-5.3%	.
C(=N\Nc1nc2ccccc2s1)/c1ccc2c(c1)OCO2	-0.9%	-3.7%	.
CCn1nc(-c2ccc(C)cc2)nc2c(=O)n(C)c(=O)nc1-2	.	.	-3.1%
CCOc1ccc(NC(=O)CSc2nc3ccccc3c(=O)n2CCC(=O)NC2CCCCC2)cc1	1.8%	-10.4%	.
SMILES	Cruzain inh Det	Cruzain inh noDet	Papain inh
COc1ccccc1N1CCN(C(=O)CN(c2ccccc2OC)S(=O)(=O)c2ccccc2)CC1	2.9%	?	8.1%
Cc1cc(C(=O)CSc2nncs2)c(C)n1-c1ccc2c(c1)OCO2	-7.1%	?	.
CC(C)C[C@@H](CC(=O)N[C@H](CC(=O)N[C@@H]1CCCC[C@H]1C(=O)N[C@H](CC(=O)N[C@@H](CCC(=O)O)CC(=O)O)Cc1ccccc1)C(C)C)NC(=O)[C@@H]1CNCC[C@H]1N	5.6%	-0.2%	.
O=C(/C=C/c1ccc2c(c1)OCO2)Nc1ccc(-n2nncc2-c2ccccc2)cc1	.	.	14.1µM*
O=C(c1ccco1)[C@@H]1[C@@H]2C(=O)N(c3ccc(F)cc3)C(=O)[C@@H]2C2c3ccccc3C=CN21 (stereo not given in full)	-6.5%	-8.1%	.
COc1ccc(C(=O)N2CCC[C@@]3(CCN(c4ccccc4)C3)C2)cc1	-4.5%	8.0%	.
Cc1ccc(S(=O)(=O)c2nc(-c3ccco3)oc2SCC(=O)c2ccc(Cl)cc2)cc1	-8.3%	?	.
CCOC(=O)N1CCC(=C2c3ccc(Cl)cc3CCc3cccnc32)CC1	-5.4%	?	-8.7%
Oc1ccc2ccccc2c1/C=N/Nc1ccccc1	-6.1%	-7.4%	.
COc1ccc(OC)c(N=c2ssnc2Cl)c1	-14.7%	?	.
COC(=O)Cc1nnc(NC(=O)c2ccccc2)s1	-2.3%	-7.7%	.
CN(C)C(=O)c1ccc(-c2cc(NCc3cccnc3)ncn2)cc1	0.9%	0.5%	.
N#Cc1nc(N2CCCCC2)nc(N2CCOCC2)n1	0.891µM*	1µM*	1µM*
COc1ccc(CCNC(=O)Cc2c(C)c3cc4c(C(C)(C)C)coc4c(C)c3oc2=O)cc1	-0.4%	8.8%	.
Cc1ccc(-n2nnc(-c3nc(-c4cccs4)no3)c2N)c(C)c1	2.2%	4.1%	.
CCC(C)(C)C(=O)Nc1ncc(S(=O)(=O)c2ccc([N+](=O)[O-])cc2)s1	-12.4%	-9.7%	.
N#Cc1nc(N)nc(N2CCCCC2)n1	.	.	5.01µM*
Nc1nc(-c2ccccc2)cs1	-0.7%	4.0%	.
COC(=O)c1ccc(C(NC(=O)OCc2ccccc2)/C(F)=C/[C@@H](C)C(=O)NCCc2c[nH]c3ccc(OC)cc23)cc1 (stereo not given in full)	-0.6%	-15.6%	.
O=C1C(O)=C(O)C(=O)C(O)=C1O	-4.2%	3.1%	.
Cc1cc(C)c2c(n1)nn1c(C)c(CCC(=O)Nc3cccc(C)c3C)c(C)nc21	-1.0%	?	.
O=C(NCc1ccco1)c1ccc2c(c1)N(Cc1ccc(Cl)cc1)C(=O)c1ccccc1S2	0.6%	?	.
NC(=S)N/N=C/c1ccc(-c2cc(Cl)ccc2Cl)o1	0.708µM*	0.631µM*	4.47µM*
O=C(Nc1cc(Cl)ccc1Cl)c1ccc(-c2ccccc2)cc1	-5.7%	-16.9%	.
O=C(/C=C/c1cccc([N+](=O)[O-])c1)c1ccccc1	-0.9%	4.4%	.
SMILES	Cruzain inh Det	Cruzain inh noDet	Papain inh
CC(C)C[C@H](N)C(=O)O	-2.1%	-4.2%	.
O=C1CCSc2cccc3cccc(c23)N1	-4.2%	-6.7%	.
CN(C)c1ccc(CNC(=O)C2CCCN(S(=O)(=O)c3ccc4c(ccn4C)c3)C2)cc1 (stereo not given)	-3.1%	-16.0%	.
N#Cc1c(NC(=O)CSc2ncnc3c2cnn3-c2ccccc2Cl)sc2c1CCCC2	3.3%	3.16µM*	9.9%
COc1cccc(-c2nn3c(-c4cc(C)[nH]n4)nnc3s2)c1	1.8%	2.9%	1.2%
N#Cc1nc(-c2cccc3ccccc23)oc1N1CCCCC1	-3.4%	?	.
O=C(Oc1ccccc1)N1CCC[C@@]2(CCN(c3ccccn3)C2)C1	-1.7%	-2.5%	.
Cc1ccc(S(=O)(=O)N[C@@H](CCCCN)C(=O)CCl)cc1	0.794µM*	1µM*	3.98µM*
Cc1ccc(COc2ccc3oc(-c4ccccc4)c(C(=O)O)c3c2)cc1	?	20µM*	31.6µM*
Nc1c(C(=O)NCCC2=CCCCC2)sc2ccc(S(=O)(=O)N3CCCCC3)cc12	3.55µM*	12.6µM*	-9.5%
CCOc1nc(C#N)nc(N2CCOCC2)n1	.	.	3.98µM*
CSc1nc(N(CCO)CCO)c2sc3nc(-c4ccco4)c4c(c3c2n1)CCC4	10µM*	3.16µM*	12.6µM*
COc1ccc(-c2nnc3sc(-c4ccccn4)nn23)cc1	2.1%	-9.3%	.
CCCC[C@H](CC)CN=C(N)NC(N)=NCCCCCCN=C(N)NC(N)=NC[C@@H](CC)CCCC	-8.5%	20.9%	.
COc1ccccc1CCn1c(=O)c(-c2cc(F)cc(F)c2)nc2cncnc21	0.6%	-2.7%	.
CCOc1ccc(-c2cc3nc(C4CCN(C(=O)OC(C)(C)C)CC4)c(C(=O)O)cn3n2)cc1	-24.1%	?	31.6µM*

Assay outcomes from PubChem BioAssay.
